From the supplement of paper PMC13380429

Test system: Vero E6 infected with SARS-CoV-2
Test: inhibition of SARS-CoV-2 cytopathic effect; higher = more antiviral protection, active = above 15
Conditions: 48 h

| Compound | inhibition of SARS-CoV-2 cytopathic effect (1 nM) | inhibition of SARS-CoV-2 cytopathic effect (8.33 nM) | inhibition of SARS-CoV-2 cytopathic effect (100 nM) | inhibition of SARS-CoV-2 cytopathic effect (833.33 nM) | inhibition of SARS-CoV-2 cytopathic effect (10000 nM) |
| --- | --- | --- | --- | --- | --- |
| CCC(=O)NC[C@H](Cc1ccc(OCCc2nc(-c3ccccc3)oc2C)cc1)N/C(C)=C\C(=O)c1ccc(C(F)(F)F)cc1 | -1.03% (inactive) | 0.69% (inactive) | 0.66% (inactive) | 1.86% (inactive) | 5.34% (inactive) |
| CC(C)C[C@H](NC(=O)[C@H](CCCCN)NC(=O)[C@H](CCCNC(=N)N)NC(=O)[C@H](C)NC(=O)[C@H](CO)NC(=O)[C@H](CCCCN)NC(=O)[C@H](CCCNC(=N)N)NC(=O)[C@H](C)NC(=O)CNC(=O)[C@@H](NC(=O)[C@H](Cc1ccccc1)NC(=O)CNC(=O)CNC(=O)[C@@H](N)Cc1ccccc1)[C@@H](C)O)C(=O)N[C@@H](C)C(=O)N[C@@H](CC(N)=O)C(=O)N[C@@H](CCC(N)=O)C(=O)O [orphanin-fq] | 1.63% (inactive) | -0.61% (inactive) | 0.09% (inactive) | 0.66% (inactive) | 0.4% (inactive) |
| c1ccc(C2CN3CCSC3=N2)cc1 (stereo not given) [tetramisole] | 0.71% (inactive) | 1.55% (inactive) | 0.335% (inactive) | 6.51% (inactive) | 2.84% (inactive) |
| O=S1(=O)N[C@H]2CCCN2c2ccccc21 | -9.82% (inactive) | -6.86% (inactive) | -6.43% (inactive) | -8.3% (inactive) | -12.2% (inactive) |
| COC(=O)C1=C(C)NC(C)=C(C(=O)NCCCN2CCC(c3ccccc3)(c3ccccc3)CC2)C1c1ccc([N+](=O)[O-])cc1 (stereo not given) | 1.77% (inactive) | 1.95% (inactive) | 0.45% (inactive) | 0.78% (inactive) | 48.8% (active) |
